Reference: PubChem BioAssay (EPA / NIEHS)
Records with an inconclusive call do not appear. Active and inactive are the calls of the source. Rule for the calls, unless noted: active = hit-call score of the fitted dose curve at least 0.9, where 1 is the maximum; inactive = score below 0.9.

Assays:
[1] = CCTE_Padilla_ZF_144hpf_TERATOSCORE: (Legacy) CCTE's 144 Hour Post-fertilization zebrafish Assay Teratoscore, Padilla Lab (AID 2283679);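 for AC50: zebrafish embryos with chorions exposed by immersion from 6-8 hpf to 5 dpf with daily renewal; teratogenicity score from eye scoring of death hatching and malformations at 144 hpf; higher score means more developmental defects relative to DMSO baseline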
Method in brief: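 Larvae scored by eye at 144 hpf for death, hatching and malformations after a day in clean Hanks'. Before that, daily-renewed exposure at 80 uM (0.4% DMSO, 26C) from roughly 6-8 hpf through 5 dpf, 4 embryos per chemical.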

[2] = Tanguay_ZF_120hpf_ActivityScore_legacy: (Legacy) Oregon State University Tanguay Lab 120 Hour Post-fertilization zebrafish Assay Score for Activity (AID 2283742; active = hit-call score of the fitted dose curve at least 0.9, where 1 is the maximum;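 for AC50: dechorionated Tropical 5D wild-type zebrafish embryos held singly per well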)
Method in brief: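 Dechorionated 5D embryos, one per well, static exposure 6–120 hpf, 28C, sealed and dark; final DMSO 0.64% (vol/vol). Brightfield binary scoring of mortality plus 18 endpoints; gain-of-signal fit versus DMSO baseline.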

[3] = STM_H9_OrnithineISnorm_perc: Stemina devTOX quickPredict H9 human embryonic stem cell (hESC)-based Assay for Ornithine (ORN) Metabolite Biomarker, Normalized (AID 2283712);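 note: ornithine released into spent medium during last day measured by mass spectrometry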
Method in brief: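 UPLC-HRMS readout: endogenous ornithine EIC area / 13C-ORN internal standard, then % of 0.1% DMSO median. H9 hESCs (pluripotent), 72h exposure, re-dosed with fresh media q24h; last 24-h spent media, deproteinized in 40% acetonitrile.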

[4] = STM_H9_CystineISnorm_perc: Stemina devTOX quickPredict H9 human embryonic stem cell (hESC)-based Assay for Cystine (CYSS) Metabolite Biomarker, Normalized (AID 2283713)
Method in brief: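 UPLC-HRMS read-out: endogenous cystine peak area in spent medium, normalized to isotope-labeled internal standard and to median of 0.1% DMSO controls. Pluripotent H9 cells, 72h exposure, daily medium/compound replenishment; medium from last 24h sampled.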

[5] = STM_H9_OrnCyssISnorm_ratio: Stemina devTOX quickPredict H9 human embryonic stem cell (hESC)-based Assay for Ornithine (ORN):Cystine (CYSS) Ratio (AID 2283714; active = hit-call score of the fitted dose curve at least 0.9, where 1 is the maximum)
Method in brief: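 UPLC-HRMS of spent media: ORN/CYSS ratio of internal-standard-normalized percentages, DMSO (0.1%) baseline. Pluripotent H9 hESCs, 72h exposure, daily re-dosing with fresh media; last 24h media collected.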

[6] = CEETOX_H295R_MTT_cell_viability: Viability Assessment in the CeeTox HT-H295R MTT Assay (AID 2283718);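 for AC50: curve fitted both ways so AC50 may mark viability loss or gain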
Method in brief: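 Human H295R adrenal cells, prestimulated 48 h with 10 uM forskolin, were exposed 48 h to chemicals in 0.1% DMSO. Viability was measured in the same wells by MTT (0.5 mg/ml, 4 h, 37 C), absorbance 570/650 nm, as percent of controls.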

[7] = read-out: Cytochrome P450 (CYP24A1_1), CYP24A1 (gene 1591); experiment: LTEA_HepaRG_CYP24A1_1: Life Technologies and Expression Analysis (LTEA) Assay for Cytochrome P450 (CYP24A1_1) using HepaRG (AID 2283671); settings: mRNA level, 48 h; actives raise or lower the signal
Method in brief: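 Readout is CYP24A1 transcript level by qRT-PCR, normalized to three housekeeping genes, with gain or loss of signal fitted against 0.5% DMSO. Human HepaRG cells received compound for 48 h at up to 100 uM.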

[8] = ArunA_CellTiter_hNC: Viability Assessment in the ArunA Biomedical's Oris Neural Crest (hNC) Cell Migration Assay (AID 2283752; active = hit-call score of the fitted dose curve at least 0.9, where 1 is the maximum)
Method in brief: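 hNC cells (H9 ESC-derived), 60,000/well, Matrigel, LIF + bFGF medium; 16 h 37C attachment; 72 h compound in test medium; CellTiter Aqueous One read-out; loss-of-signal vs DMSO baseline.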

[9] = ArunA_CellTiter_hNP: Viability Assessment in the ArunA Biomedical's Oris Neural Crest (hNC) Cell Migration Assay (AID 2283753; active = hit-call score of the fitted dose curve at least 0.9, where 1 is the maximum)
Method in brief: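 Viability read with CellTiter 96 Aqueous One after 72 h chemical exposure of human hNP1 neuroprogenitors, which were plated on Matrigel in LIF/bFGF medium 16 h beforehand. Endpoint fitted in positive direction relative to DMSO.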

SMILES: COc1cc(C(C)C)c2c(c1)S(=O)(=O)N(COc1cc(=O)n3cccc(OCCN4CCCCC4)c3n1)C2=O
- AC50 [1]: 15.5 µM (active)
- AC50 [2]: 7.72 µM (active)

SMILES: CCCCN1C(=O)[C@@H]([C@H](O)C2CCCCC2)NC(=O)C12CCN(Cc1ccc(Oc3ccc(C(=O)O)cc3)cc1)CC2
- outcome [3]: inactive
- AC50 [4]: 2.26 µM (active)
- AC50 [5]: 2.14 µM (active)
- outcome [2]: inactive

SMILES: Cc1nc(-c2ccccn2)ncc1C(=O)Nn1cc(C)c2cc(F)ccc21
- outcome [3]: inactive
- outcome [4]: inactive
- outcome [5]: inactive
- AC50 [6]: 75.8 µM (active)
- outcome [2]: inactive

SMILES: c1ccc2cc3ccccc3cc2c1
- outcome [7]: inactive
- outcome [6]: inactive
- outcome [2]: inactive

SMILES: CCCC(CCC)C(=O)O
- outcome [7]: inactive
- AC50 [1]: 78.7 µM (active)
- AC50 [3]: 334 µM (active)
- AC50 [4]: 242 µM (active)
- AC50 [5]: 293 µM (active)
- outcome [2]: inactive
- outcome [8]: inactive
- outcome [9]: inactive

SMILES: O=C(O)c1cccc(C[C@@H]2COc3ccc(OCc4nc5cc(F)ccc5s4)cc3[C@@H]2O)c1
- AC50 [1]: 0.463 µM (active)
- AC50 [2]: 37.3 µM (active)

SMILES: O=c1[nH]cnc2c1ncn2[C@H]1CC[C@@H](CO)O1
- outcome [1]: inactive
- outcome [3]: inactive
- outcome [4]: inactive
- outcome [2]: inactive

SMILES: Cc1ncc([C@@H](CCCCCCc2ccc3c(n2)NCCC3)CC(=O)O)cn1
- outcome [3]: inactive
- AC50 [4]: 0.0101 µM (active)
- AC50 [5]: 0.0104 µM (active)
- outcome [6]: inactive
- outcome [2]: inactive

SMILES: CCCc1ccccc1
- outcome [1]: inactive
- outcome [2]: inactive

SMILES: CCCCCCCCCCCCCCCCOS(=O)(=O)O
- AC50 [1]: 7.7 µM (active)
- outcome [2]: inactive

SMILES: COS(C)(=O)=O
- AC50 [3]: 71.4 µM (active)
- AC50 [4]: 62.6 µM (active)
- AC50 [5]: 65.5 µM (active)
- outcome [2]: inactive

SMILES: CC(C)C(=O)Nc1ccc([N+](=O)[O-])c(C(F)(F)F)c1
- AC50 [1]: 14.2 µM (active)
- AC50 [3]: 77.1 µM (active)
- AC50 [4]: 31.6 µM (active)
- AC50 [5]: 50 µM (active)
- outcome [2]: inactive

SMILES: NC(=O)N(O)[C@@H]1COc2cc(OCc3ccccc3)ccc21
- outcome [1]: inactive
- outcome [2]: inactive

SMILES: CCCCOC(=O)c1ccccc1
- AC50 [1]: 59.1 µM (active)
- outcome [2]: inactive

SMILES: Cn1cc[nH]c1=S
- outcome [1]: inactive
- outcome [3]: inactive
- AC50 [4]: 37.7 µM (active)

SMILES: CC[C@H](C)C(=O)O[C@H]1C[C@H](O)C=C2C=C[C@H](C)[C@H](CC[C@@H](O)C[C@@H](O)CC(=O)O)[C@H]21
- outcome [1]: inactive
- outcome [3]: inactive
- outcome [4]: inactive
- outcome [6]: inactive
- outcome [2]: inactive

SMILES: CCCCC(CC)C(=O)OCCOCCOCCOC(=O)C(CC)CCCC (stereo not drawn)
- AC50 [1]: 4.5 µM (active)
- outcome [6]: inactive
- outcome [2]: inactive

SMILES: OCCNCCO
- outcome [3]: inactive
- AC50 [4]: 22.2 µM (active)
- AC50 [5]: 14 µM (active)
- outcome [2]: inactive

SMILES: O=C1CN(N=Cc2ccc([N+](=O)[O-])o2)C(=O)N1
- outcome [1]: inactive
- AC50 [3]: 7.42 µM (active)
- AC50 [4]: 5.91 µM (active)
- AC50 [5]: 6.21 µM (active)
- outcome [2]: inactive

SMILES: OCc1ccccc1
- outcome [1]: inactive
- outcome [2]: inactive

SMILES: COc1cc2c(c(OC)c1OC)-c1ccc(OC)c(=O)cc1[C@@H](NC(C)=O)CC2
- AC50 [7]: 0.067 µM (active)
- AC50 [1]: 61.5 µM (active)
- AC50 [3]: 0.0159 µM (active)
- AC50 [4]: 0.0121 µM (active)
- AC50 [5]: 0.0127 µM (active)
- AC50 [6]: 0.118 µM (active)
- AC50 [2]: 36.4 µM (active)

SMILES: OCC(CO)(CO)CO
- outcome [1]: inactive
- outcome [2]: inactive

SMILES: CC(C)c1nnc2ccc(-c3ocnc3-c3cc(F)ccc3F)cn12
- AC50 [1]: 61.9 µM (active)
- outcome [6]: inactive
- outcome [2]: inactive

SMILES: NC(=O)NN=Cc1ccc([N+](=O)[O-])o1
- outcome [3]: inactive
- outcome [4]: inactive
- AC50 [5]: 2.42 µM (active)
- outcome [2]: inactive
